This note sets out measurements from PubChem BioAssay AID686979 (National Center for Advancing Translational Sciences (NCATS), 2013).

Molecules are shown by their SMILES. Out of some 420,000 compounds screened, about 50,000 (12%) were called active. Entries that show only a call come without a potency. About 26% were inconclusive and are not listed. Calls follow the shape of the dose curve; as a rule, active = well fitted inhibition curve with a large enough effect; inconclusive = small, poorly fitted or top-dose-only effect; inactive = flat fitted curve, though single readings scatter. For the sample, actives were picked, then their nearest neighbours and some compounds at random. Where a SMILES comes first, the peptide text is derived from it. Bridges are numbered along the chain shown (N, C = ends). [ ]: non-standard residue; d: D form. The star is where a group is joined. X4 = CC[C@H](C)CCCCC(=O)*; Dab = NCC[C@H](N)C(=O)O
Potency is read from the fitted curve at half-maximal effect.

The experiment can be described thus: qHTS for Inhibitors of human tyrosyl-DNA phosphodiesterase 1 (TDP1): qHTS in cells in presence of CPT. Also: nearly all actives have a fitted effect of over 55% in size. Conditions: chicken DT40 Tdp1-/-;hTDP1 cells + 20 nM CPT, ATP luminescence, 48 h; series mostly up to 46.2 µM. In outline:
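Chicken DT40 Tdp1-/- cells complemented with human TDP1, 400 cells/well, exposed to compounds plus 20 nM camptothecin for at least 48 h at 37 C; viability read as ATP content by CellTiter-Glo luminescence.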
In general terms: In qHTS, concentration-response curves come from the screen itself.
Turning to `Cn1cc(/C=C/c2nc3ccccc3c(=O)n2-c2cccc([N+](=O)[O-])c2)c2ccccc21`, the Potency result was “inactive”. Take `COc1ccc(S(=O)(=O)NC(=O)C2(C)CCN2C(=O)COc2ccc(Cl)cc2)cc1` (stereo unspecified): the Potency entry was “inactive”.

On to `Cc1ccc(C(=O)Nc2nc(N)n(-c3ccccc3)n2)cc1`, for which the Potency entry is “inactive”. Under `O=c1[nH]c2ccccc2n1C1CCN(CCOc2ccccc2)CC1` stands 3.66 µM (active); under `Clc1ccc(-c2nc3ccccn3c2CN2CCSCC2)cc1`, 29.1 µM (active); under `COc1ccc(-c2ccc(Nc3ccc(S(=O)(=O)N4CCCC4)cc3)nn2)cc1OC`, 16.4 µM (active). Under `CC(C)[C@H](NC(=O)N1CC(=O)Nc2ccccc21)C(=O)N[C@@H](Cc1c[nH]c2ccccc12)C(=O)O` stands “inactive”; under `COc1ccc(N(C(=O)c2snc(C(N)=O)c2N)C(C(=O)NC2CCCC2)c2ccco2)cc1OC` (stereo unspecified), “inactive”. Take `CCCc1nc(SCC(=O)Nc2ccccc2OC)c2c(=O)n(C)c(=O)n(C)c2n1`: the Potency was 14.6 µM (active).

For the molecule `O=C(NCCc1ccccc1)Oc1ccc(Cl)cc1`, the Potency entry was “inactive”. Under `O=c1c(Cl)c(NC2CC2)cnn1-c1ccccc1` stands “inactive”; under `Cc1cc2nc(NC(=O)c3ccc(S(=O)(=O)N4CCOCC4)cc3)sc2cc1C`, “inactive”. As for `Cc1ccc(C(=O)NCCNS(=O)(=O)c2ccccc2)cc1`, the entry is “inactive”; as for `O=C(OCC(=O)N1CCN(C(=O)c2ccco2)CC1)c1c(Cl)cccc1Cl`, “inactive”; as for `CC[C@H](C)CCCCC(=O)N[C@@H](CCN)C(=O)N[C@H](C(=O)N[C@@H](CCN)C(=O)N[C@H]1CCNC(=O)[C@@H]([C@H](C)O)NC(=O)[C@H](CCN)NC(=O)[C@H](CCN)NC(=O)[C@H](CC(C)C)NC(=O)[C@@H](CC(C)C)NC(=O)[C@H](CCN)NC1=O)[C@@H](C)O` (X4-[Dab]T[Dab][Dab][Dab][dL]L[Dab][Dab][dT]; lactam 4-C), “inactive”. As for `CCOc1ccc(-c2nnn(CC(=O)N3CCN(c4ccc(F)cc4)CC3)n2)cc1OCC`, the entry is “inactive”.

Turning to `CCc1cc(-c2n[nH]c(=S)n2CC(C)C)cs1`, the Potency result is “inactive”. Take `CCCc1cc(=O)[nH]c(SCC(=O)Nc2ccc(S(=O)(=O)N3CCCC3)cc2)n1`: the Potency result is “inactive”. Under `CC(=O)Nc1ccc(S(=O)(=O)N2CCN(CCCOc3cc(C)ccc3C)CC2)cc1` stands 25.9 µM (active).

As to `Cc1cc(C)n(CCNC(=O)CC2C(=O)NCCN2Cc2ccc(C)o2)n1` (stereo unspecified), the Potency entry is “inactive”. With `CCCn1c(C(O)c2cc(OC)ccc2OC)nc2ccccc21` (stereo unspecified), the Potency entry was “inactive”. Under `COCCNC(=O)CCCN1C(=O)c2ccccc2Sc2ncccc21` stands “inactive”; under `COc1ccccc1S(=O)(=O)NCc1ccc(C(=O)N(C)Cc2ccc(F)cc2)cc1`, 20.6 µM (active). As for `C/C(CC(=O)Nc1ccc(N(C)C)cc1)=N\NC(=O)c1ccccc1F`, the entry is “inactive”; as for `CCC(=O)N(Cc1ccccc1)c1ccccn1`, “inactive”; as for `CC1=NOC(=O)/C1=C\c1ccccc1`, “inactive”.

In the case of `CCOc1ccc(C(=O)Nc2ccc3nc4c(c(Nc5ccccc5OC)c3c2)CCCC4)cc1`, the Potency is 4.11 µM (active). As for `COc1ccc(CNC(=O)CN(Cc2ccccc2Cl)C(=O)c2csnn2)cc1`, the entry is “inactive”. As to `C/C=C/c1ccc(OCC(=O)OCC(=O)Nc2c(C)nn(-c3ccccc3)c2C)c(OC)c1`, the Potency entry was “inactive”. As for `COc1cc(C(=O)NNC(=O)CN2C(=O)NC3(CCCC3)C2=O)cc(OC)c1OC`, the entry is “inactive”; as for `Cc1ccc(S(=O)(=O)/N=C(/Nc2ccccn2)c2ccc(Cl)cc2)cc1`, “inactive”.

For `CN(C)CCCn1c(SCc2ccc(Cl)cc2)nnc1-c1ccncc1`, the Potency entry was “inactive”. As for `O=C(c1cccc(Cl)c1)N1CCN(Cc2ccccc2)CC1`, the entry is “inactive”. In the case of `CCCNC(=O)c1ccc(Cn2c(SCC(N)=O)nc3ccccc3c2=O)cc1`, the Potency result was “inactive”.

Take `CCc1ccc(OCC(=O)OC(C)C(=O)NC2CC2)cc1` (stereo unspecified): the Potency result is “inactive”. As for `CC1CCN(C(=O)/C(=C\c2ccccc2F)NC(=O)c2ccccc2)CC1`, the Potency entry was “inactive”. As for `Cc1ccc(F)cc1NC(=O)N1CCCN(c2ccc(C(F)(F)F)cn2)CC1`, the Potency entry was “inactive”.

Take `CCS(=O)(=O)c1ccc(-c2cccc(NC(=O)c3ccc(Br)o3)c2)nn1`: the Potency result is “inactive”. Under `CCn1c(COc2c(C)cccc2C)nnc1SCc1nc2ccccc2c(=O)[nH]1` stands “inactive”; under `COc1cccc(NC(=O)c2ccccc2N(Cc2ccccc2)S(C)(=O)=O)c1`, “inactive”. Under `CCCn1c(SCC(N)=O)nnc1C(C)C` stands “inactive”; under `COc1ccc(C(=O)C2CCCN(Cc3cccn3-c3ccccn3)C2)c(C)c1` (stereo unspecified), 20.6 µM (active).

Consider `C/C(=N/NS(=O)(=O)c1ccccc1)c1ccc(NC(=O)C(F)(F)F)cc1`, for which the Potency result was “inactive”. As for `COc1ccc(CCNc2nc(-c3ccc(Cl)cc3)cc(C(F)(F)F)n2)cc1OC`, the figure is 23.1 µM (active).

`N/C(=N\OS(=O)(=O)c1cccc([N+](=O)[O-])c1)c1ccncc1`: the Potency entry was “inactive”.

For `CC(=O)Nc1cccc(C(=O)OCC(=O)NCc2cc(C)c(O)c(C)c2)c1`, the Potency entry is “inactive”. As for `CC1(NC(=O)CCS(=O)(=O)c2ccc(Cl)cc2)CCS(=O)(=O)C1` (stereo unspecified), the entry is “inactive”; as for `CC1(C(=O)NS(=O)(=O)c2ccc(C#N)cc2)CCN1C(=O)c1ccc(C2CCCCC2)cc1` (stereo unspecified), “inactive”. Under `COc1ccc(-n2c(C)nc3c(cnn3-c3ccccc3)c2=O)cc1` stands 29.1 µM (active). Under `COc1ccc(OCCCC(=O)OC(C)C(=O)Nc2ccccc2[N+](=O)[O-])cc1` (stereo unspecified) stands “inactive”; under `C=CS(=O)c1sc(Cl)c(N2CCOCC2)c1[N+](=O)[O-]` (stereo unspecified), 0.731 µM (active).

As to `CCCCCn1c(=O)c(C(=O)OCC)c(Cl)c2ccccc21`, the Potency entry was “inactive”. On to `CCOc1ccc2[nH]c(=O)c(CN(CCCO)C(C)=O)cc2c1`, for which the Potency result was “inactive”. In the case of `O=[N+]([O-])c1ccccc1Nc1ccc(O)cc1`, the Potency entry is “inactive”.

In the case of `Cc1ccc(CNC(=O)Cc2cn(C)c3ccccc23)cc1`, the Potency result was “inactive”. Under `CN(C)c1nc(-c2cccnc2)nc(-c2ccc(Cl)cc2)c1C#N` stands “inactive”; under `Cc1ccc2nc(NC(=O)C3CSC4(C)CCC(=O)N34)sc2c1` (stereo unspecified), “inactive”.

With `COc1ccc(CC(=O)N[C@@H]2c3cc(OC)c(OC)cc3C[C@H]2OCc2ccccc2)cc1`, the Potency result was “inactive”. Under `COC(C[C@H](O)CC(=O)[C@@H](C)OCc1ccccc1)OC` stands “inactive”. As for `COc1ccc(OCCCC(=O)NCCc2ccccc2)cc1`, the entry is “inactive”. As for `O=S(=O)(Nc1ccccn1)c1cccc(S(=O)(=O)c2ccc(Cl)cc2)c1`, the entry is “inactive”.
